Sampled rows, rich in hits. Any-hit rate of the full collection: about 2.6%.
Mcl-1 Bim block = inhibitors of Bim-Mcl-1 interaction, human; Bead-based flow cytometry, Bim peptide-Mcl-1 binding; inhibition, % at 10 µM; 190,000 compounds, 0.1% hits; AID 1009; in the data active = inhibition above about 40%
Target sequence (Q07820 whole entry, looked up): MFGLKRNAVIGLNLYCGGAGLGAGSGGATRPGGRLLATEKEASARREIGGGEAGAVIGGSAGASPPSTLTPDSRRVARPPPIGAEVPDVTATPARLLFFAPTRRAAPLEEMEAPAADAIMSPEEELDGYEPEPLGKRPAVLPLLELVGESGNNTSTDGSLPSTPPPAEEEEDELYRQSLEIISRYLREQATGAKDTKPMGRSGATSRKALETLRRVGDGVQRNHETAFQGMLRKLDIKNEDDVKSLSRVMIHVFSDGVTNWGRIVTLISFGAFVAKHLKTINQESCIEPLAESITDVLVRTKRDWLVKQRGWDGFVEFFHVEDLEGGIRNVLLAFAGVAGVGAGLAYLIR
MCL1-BIM inh = disrupts human MCL1 binding to BIM-BH3 peptide; inhibition, % at 10.9 µM; GST-MCL1 / FITC-Bim-BH3 fluorescence polarization; AID 2057; Q07820; 320,000 compounds, 0.68% hits;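 active = inhibition above the mean inhibition of all tested compounds plus 3 SD, set per campaign, cut at about 40% in these data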;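 note: higher means more loss of mP so more displacement of Bim peptide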
14-3-3 Bad PPI = disrupts binding of bovine 14-3-3 zeta to phospho-Bad peptide | inhibition, % at 21.7 µM | 220,000 compounds, 0.71% hits | AID 781 | P63103 | TR-FRET 14-3-3zeta/Dy647-pBad peptide displacement, 1 h;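 active = inhibition above about 70%, limit read from the data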
Target sequence (P63103 whole entry, looked up): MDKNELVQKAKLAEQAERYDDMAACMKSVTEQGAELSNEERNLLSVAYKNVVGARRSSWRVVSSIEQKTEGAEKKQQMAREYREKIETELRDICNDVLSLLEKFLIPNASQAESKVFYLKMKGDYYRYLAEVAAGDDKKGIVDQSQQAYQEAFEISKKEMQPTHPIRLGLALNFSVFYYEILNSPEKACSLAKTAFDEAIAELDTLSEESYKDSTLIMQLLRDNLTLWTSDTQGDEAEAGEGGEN
Mcl1 Noxa PPI = Mcl-1/Noxa interaction inhibition | Q07820 | TR-FRET Mcl-1/Noxa peptide binding, 2 h | inhibition, % at 21.7 µM | 220,000 compounds, 1.5% hits | AID 1022;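 active = compounds that cut the protein-peptide binding signal by more than 50% relative to plate controls in a single-dose test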;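 note: His-tagged Mcl-1 with rhodamine Noxa BH3 peptide and terbium anti-His antibody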
eIF4E 4G PPI = eIF4E/eIF4G interaction inhibition in translation initiation. AID 782. TR-FRET eIF4E-eIF4GI(517-606) binding, 2 h. P63073+Q04637. inhibition, % at 21.7 µM. 220,000 compounds, 0.37% hits;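 active = inhibition above about 30%, limit read from the data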
Mcl1 Bid PPI = disrupts binding of human Mcl-1 to Bid peptide; Q07820; TR-FRET Mcl-1/Bid-Dy647 peptide binding, 1536-well; inhibition, % at 21.7 µM; 220,000 compounds, 0.97% hits; AID 1021;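 active = compounds that cut the binding signal by more than half at the single screening dose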;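 note: His-tagged Mcl-1 with europium anti-His antibody binding Bid BH3 peptide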
Hits are given with their value; n = inactive; x = no result shown; [ ] = dose if it differs, or a comment.

SMILES | Mcl-1 Bim block | MCL1-BIM inh | 14-3-3 Bad PPI | Mcl1 Noxa PPI | eIF4E 4G PPI | Mcl1 Bid PPI
CC(Oc1cccc(Cl)c1)C(=O)N1CCCN(C)CC1 (configuration not stated) | x | n | x | x | x | x
COC(=O)c1ccc(C)c(NC(=O)CCCN2C(=O)NC(C)(C)C2=O)c1 | x | n | x | x | x | x
O=C(CCc1ccccc1)Nc1cc(C(=O)O)cc(C(=O)O)c1 | n | n | n | n | n | n
CCOC(=O)/C(C#N)=C1/C(=O)N(Cc2ccccc2)c2ccccc21 | n | x | n | n | n | n
C#Cc1ccc([C@H]2C=C(C(=O)O)O[C@@H](OCc3ccc(CO)cc3)C2)cc1 | n | n | n | n | n | 50.6
O=C(NC(=S)Nc1ccc(S(=O)(=O)Nc2nccs2)cc1)c1ccc(Br)o1 | n | n | n | n | n | n
COc1ccc(/C=C2/SC(=S)N(NS(=O)(=O)c3ccccc3)C2=O)cc1 | x | n | x | x | x | x
CC(=O)N1CCc2cc(S(=O)(=O)NC(Cc3ccccc3)C(=O)NC3CCCCCC3)ccc21 (configuration not stated) | n | n | n | 103 | n | 99
Cc1ccc(S(=O)(=O)N2CCOCC2)cc1C(=O)OCCOc1cccc(Cl)c1 | x | n | x | x | x | x
COc1ccccc1CNC(=O)C1CC(c2ccc([N+](=O)[O-])cc2)=NO1 (configuration not stated) | n | n | n | n | n | n
O=c1cc(O)n(C2CCCCCC2)c(=O)[nH]1 | x | n | x | x | x | x
Cc1cc2cc(CNC(=O)c3ccco3)ccc2n1C | x | 41 | n | n | n | n
O=C(NCC1CCCO1)c1ccc2c(=O)n(CC3CCCO3)c(=S)[nH]c2c1 (configuration not stated) | n | n | n | n | n | n
CCCCC[C@H](O)/C=C/[C@H]1C=CC(=O)[C@@H]1C/C=C\CCCC(=O)O | n | x | n | 69 | n | n
COCCCNC1=C(Cl)C(=O)c2ccccc2C1=O | x | n | n | n | n | n
CCOC(=O)N1CCC(NC(=O)c2cccc3c2C(=O)N(c2ccc(OC)cc2)C3)CC1 | n | n | n | 56 | n | n
Cc1ccc(S(=O)(=O)CC(=O)N2CCOCC2)cc1 | n | n | n | n | n | n
O=[N+]([O-])c1cc(/C=N/n2c(-c3cccnc3)n[nH]c2=S)ccc1Cl | n | n | n | 70 | n | n
COCCCn1c(=NC(C)=O)c(C#N)cc2c(=O)n3cccc(C)c3nc21 | x | n | n | n | n | n
CCOc1cc(N2CCOCC2)c(OCC)cc1NC(=O)CCS(=O)(=O)c1ccc(Cl)cc1 | n | n | n | n | n | 101
Cc1ccc(-c2cc(C(=O)NN3CCOCC3)c3cc(Br)ccc3n2)o1 | n | n | n | 57 | n | n
CCCc1cc(SCC(=O)Nc2c(C)n(C)n(-c3ccccc3)c2=O)n2c(nc3ccccc32)c1C#N | n | n | n | n | n | 66.1
COc1ccccc1NC(=O)CSc1nc2ccccc2cc1Cc1ccccc1 | n | n | n | n | n | 73
COc1ccc(CCNC(=O)CCCN2C(=O)c3ccccc3C2=O)cc1OC | n | n | n | n | n | 61.9
CC(C)(C)c1cc(NCc2ccccn2)n2ncc(-c3ccc(Cl)cc3)c2n1 | x | n | n | n | n | n
SMILES | Mcl-1 Bim block | MCL1-BIM inh | 14-3-3 Bad PPI | Mcl1 Noxa PPI | eIF4E 4G PPI | Mcl1 Bid PPI
CCOC(=O)C1C(C)=C(Nc2ccc(OC)cc2)C(=O)N1c1ccc(OC)cc1 (configuration not stated) | n | n | n | n | n | n
Cc1cc(-c2ccc(N=Nc3c(S(=O)(=O)O)cc4cc(S(=O)(=O)O)cc(N)c4c3O)c(C)c2)ccc1N=Nc1c(S(=O)(=O)O)cc2cc(S(=O)(=O)O)cc(N)c2c1O | x | 95.9 | x | x | x | x
Cc1sc2nc(CN3CCOCC3)nc(N3CCN(S(=O)(=O)c4ccccc4)CC3)c2c1C | x | n | x | x | x | x
NC(=O)c1cccc(C(N)=O)n1 | n | n | n | n | n | n
O=C(C1CCN(CC2CC=CCC2)CC1)N(CCc1ccccc1)Cc1ccccc1 (configuration not stated) | n | n | n | n | n | 74
O=C(CSc1nnc(COc2cccc3cccnc23)o1)N1CCc2ccccc21 | n | n | n | n | n | 84.0
O=C(CCCNC(=O)c1ccc(Cl)cc1)NCc1ccccc1F | x | n | x | x | x | x
COc1cc(CN2CCC(C(=O)N3CCC(C)CC3)CC2)cc(Br)c1O | n | n | 79.3 | n | n | n
CCOc1cc(CN2CCN(c3ccc(C(C)=O)cc3)CC2)ccc1OC | n | n | 89 | n | n | n
O=C(CS(=O)CC(=O)NC12CC3CC(CC(C3)C1)C2)Nc1ccc(F)cc1 (configuration not stated) | x | n | x | x | x | x
C=CCOc1ccccc1CN1CCSCC1 | n | n | 80.0 | n | n | n
O=C(O)c1ccc(-n2c(=O)c3ccccc3c3ccccc3c2=O)cc1 | n | n | n | n | n | n
CNc1ccc(Br)cc(C(=O)/C=C/c2cccc(OC)c2OC)c1=O | n | n | n | 70 | n | n
NS(=O)(=O)c1ccc(CCNC(=O)C(=O)c2c[nH]c3ccccc23)cc1 | n | n | n | n | n | 98.7
COCCNC(=O)c1cc2c(=O)n3cccc(C)c3nc2n1C | x | n | x | x | x | x
COc1cc(Sc2ccc(C)cc2)c(OC)cc1N | n | n | 76 | n | n | n
CSc1cccc(NC(=S)N2CCC(N(C)C3CCCC3)CC2)c1 | n | n | n | n | n | n
CCOC(=O)C1CCCN(Cc2ccccc2Cl)C1 (configuration not stated) | n | n | 70.8 | n | n | n
Cc1cc(Nc2ccc(O)cc2)ccc1N | x | 41 | x | x | x | x
O=C1NC(=Nc2ccccc2)S/C1=C\C=C\c1ccco1 | n | n | n | 112.3 | n | n
O=C(CNCC1CCCO1)Nc1ccccc1N1CCCCCC1 (configuration not stated) | n | n | 82 | n | n | n
Brc1ccc(C2Nc3cccc4cccc(c34)N2)s1 | n | n | n | 100 | n | n
Cc1cccc(-c2n[nH]c(=S)n2/N=C/c2ccc(C)s2)c1 | n | n | n | 69.0 | n | n
Cc1ccc(-n2[nH]c(C)c(C=Nc3ccc4[nH]c(=O)[nH]c4c3)c2=O)cc1 | n | n | n | 62.2 | n | n
O=C(O)c1cc(-c2ccc(O)cc2)on1 | n | n | 79 | n | n | n
Cc1cccc(-c2n[nH]c(=S)n2/N=C/c2cccs2)c1 | x | n | n | n | n | n
CCOC(=O)c1ccccc1NC(=O)c1ccc2nc[nH]c2c1 | x | n | x | x | x | x
COc1cccc(NC(=S)NCCN2CCOCC2)c1 | n | n | n | n | n | n
